Most compounds without a hit are left out; they make up all but 0.43% or so of the library.
GAA glycogen = alters human alpha-glucosidase cleavage of glycogen; Potency, µM (titrated, usually from 76.4 µM), most hits filed as inhibitors; 0.38% of 300,000 active; recombinant GAA, glycogen substrate, Amplex Red glucose oxidase fluorescence;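 note: the screen sought inhibitors and activators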
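Natural-substrate format: glycogen cleavage by 4 nM human enzyme, glucose read by Amplex Red coupling (Ex 573, Em 610 nm). Normalized to enzyme and no-enzyme controls.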
GLA inh pH 4.5 = alpha-galactosidase A (human) inhibition, pH 4.5; activity change, negative = inhibition, % at 105 µM; P06280; 230,000 tested, under 10 active; purified enzyme, 4-MU-alpha-Gal fluorescence, pH 4.5
GAA inh = blocks human lysosomal alpha-glucosidase | P10253 | purified human GAA, 4-MU-alpha-glucoside fluorescence | Potency, µM (highest dose often 76.9 µM), actives largely listed as inhibitors | 0.005% of 200,000 active | AID 1466
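Endpoint fluorogenic read: 20 min room-temperature reaction of 4 nM human alpha-glucosidase with 400 uM 4-methylumbelliferyl-alpha-D-pyranoside, pH 5.0, quenched with 1M NaOH/1M glycine pH 10. AC50 from Hill modeling.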
aGlu spleen mod = inhibits or activates alpha-glucosidase in human spleen homogenate; P10253; human spleen homogenate, 4-MU-alpha-glucoside fluorescence; Potency, µM (series often up to 79.9 µM), actives largely listed as inhibitors; 0.006% of 240,000 active
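AC50 values come from Hill-equation fits of concentration-response data, normalized to no-enzyme and full-activity controls. Enzyme source: 1 ug human spleen homogenate; 1 mM fluorogenic 4-MU glucoside, pH 5.0 citrate buffer, 37 C, 40 min.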
N370S GC = inhibitors or activators of N370S glucocerebrosidase for Gaucher disease. 0.092% of 330,000 active. N370S GC spleen homogenate, 4MU-glucoside fluorescence. P04062. Potency, µM (highest dose often 59.4 µM), actives largely listed as inhibitors
aGal spleen mod = inhibits or activates alpha-galactosidase in human spleen homogenate | P06280 | 0.008% of 240,000 active | human spleen homogenate, 4MU-alpha-Gal fluorescence, 40 min | Potency, µM (doses to about 80 µM), hits mostly inhibitors
Target sequence (P06280 32-429 limits assumed): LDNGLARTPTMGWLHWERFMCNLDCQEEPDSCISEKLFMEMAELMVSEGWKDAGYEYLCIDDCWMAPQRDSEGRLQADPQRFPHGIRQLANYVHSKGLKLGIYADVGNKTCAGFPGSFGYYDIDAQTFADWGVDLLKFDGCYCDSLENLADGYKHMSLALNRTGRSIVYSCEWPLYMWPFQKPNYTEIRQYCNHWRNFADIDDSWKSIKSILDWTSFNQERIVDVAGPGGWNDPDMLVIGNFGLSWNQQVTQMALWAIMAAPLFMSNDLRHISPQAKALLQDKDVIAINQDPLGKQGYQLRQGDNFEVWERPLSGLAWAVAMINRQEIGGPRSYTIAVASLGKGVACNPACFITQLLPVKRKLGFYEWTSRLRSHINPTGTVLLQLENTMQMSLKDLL
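Human spleen homogenate (1 ug) was the enzyme source, with 4-methylumbelliferyl-alpha-D-galactopyranoside (1 mM final) in pH 5.0 citrate buffer with 0.01% Tween-20. Compounds were titrated; after 40 min at 37C, NaOH/glycine stop, 4-MU fluorescence read; AC50 from Hill fits.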
Numbers stand for hits; - = inactive; ? = inconclusive; . = no result shown; [ ] = dose if it differs, or a comment. Calls come from the whole dose curve; as a rule, active = well fitted curve in the direction sought with a large enough effect; inconclusive = small, poorly fitted or top-dose-only effect, or another doubt; inactive = no such curve, though single readings can be large; an effect the other way counts as inactive or inconclusive.

SMILES	GAA glycogen	GLA inh pH 4.5	GAA inh	aGlu spleen mod	N370S GC	aGal spleen mod
O=C(NNC(=S)NCCc1ccccc1)c1ccc(Br)s1	35µM	-	-	-	-	-
COc1ccc(OC)c(Cc2nnc(CCC(=O)NCc3ccc(C)s3)o2)c1	10µM	-	-	-	-	-
C#CCOCCOCCOCCNc1nc(N2CCN(C(=O)CCCCCCCCCCNC(=O)[C@H](CCCN=C(N)N)n3cc(C[C@@H](C)CC)nn3)CC2)nc(N2CCN(C(=O)CCCCCCCCCCNC(=O)[C@@H]([C@H](C)CC)n3cc(CCCCCN)nn3)CC2)n1	.	.	.	.	5.6µM	.
COC1C=CO[C@@]2(C)Oc3c(C)c(O)c4c(O)c(c5c(nc6cc(C)ccn65)c4c3C2=O)NC(=O)/C(C)=C\C=CC(C)C(O)[C@@H](C)C(O)C(C)[C@@H](OC(C)=O)C1C (some centres not stated)	.	-	.	-	-	-
Cc1c(C)n(Cc2ccc(F)cc2)c2ccc(C(=O)NCCN3CCOCC3)cc12	-	.	.	.	14µM	.
CCOc1ccc(NC(=S)NNC(=O)c2ccc(Br)cc2)cc1	40µM	-	-	-	-	-
Fc1ccccc1NC(=S)NNc1ncc(C(F)(F)F)cc1Cl	28µM	-	-	-	-	-
O=S(=O)(c1ccc(N2CCOCC2)cc1)N1CCOCC1	-	-	-	-	-	-
CCN1CCCc2cc(CN(CCN3CCOCC3)C(=S)Nc3cccc(C)c3)ccc21	?	-	-	-	-	-
CC1(C)CN(c2ccccc2)N(C(=O)c2ccc(C#N)cc2)C1=O	20µM	-	-	-	-	-
CC(C)N1C(=O)CC(Nc2ccc(N3CCOCC3)cc2)C1=O (configuration not stated)	25µM	-	-	-	.	-
CN(C)C(/C=C/Nc1ccc(O)cc1)=C(C#N)C#N	7.9µM	-	-	-	-	-
CCOc1cc(/C=C2\SC(N)=NC2=O)ccc1O	10µM	.	.	.	-	.
Clc1ccccc1-c1nc(NCc2cccnc2)c2ccccc2n1	.	.	.	-	16µM	-
C#CCOCCOCCOCCNc1nc(N2CCN(C(=O)CCCCCCCCCCNC(=O)[C@H]([C@@H](C)CC)n3cc(CCCCCN)nn3)CC2)nc(N2CCN(C(=O)CCCCCCCCCCNC(=O)[C@H]([C@@H](C)CC)n3cc(CCCCN=C(N)N)nn3)CC2)n1	.	.	.	.	18µM	.
C#CCOCCOCCOCCNc1nc(N2CCN(C(=O)CCCCCCCCCCNC(=O)[C@H]([C@@H](C)CC)n3cc(CCCCN=C(N)N)nn3)CC2)nc(N2CCN(C(=O)CCCCCCCCCCNC(=O)[C@H](CCCCN)n3cc(C)nn3)CC2)n1	.	.	.	.	16µM	.
CCOc1cc(/C=C2/NC(=O)N(Cc3ccccc3F)C2=O)ccc1O	5.6µM	-	-	-	-	-
COc1ccccc1NC(=O)CC1S/C(=N/N=C2\CCCc3ccccc32)NC1=O (configuration not stated)	-	-	-	.	-	-
CCCCn1c(C)cc2cc(O)ccc21	32µM	-	-	-	-	-
CCOc1cc(CNCCO)cc(Br)c1OCc1ccc(Cl)cc1Cl	-	-	-	-	10µM	-
CCn1cc(C(=O)OCC(=O)Nc2cccc(S(=O)(=O)N3CCOCC3)c2)c(=O)c2ccc(C)nc21	-	-	-	-	-	-
C#CCOCCOCCOCCNc1nc(N2CCN(C(=O)CCCCCCCCCCNC(=O)[C@H]([C@@H](C)CC)n3cc(CCCCN=C(N)N)nn3)CC2)nc(N2CCN(C(=O)CCCCCCCCCCNC(=O)[C@H](CCCN=C(N)N)n3cc(C[C@@H](C)CC)nn3)CC2)n1	.	.	.	.	8.9µM	.
CC(=O)N1CCN(c2ccc(NCc3ccc(C)cc3)cc2)CC1	20µM	-	-	-	-	-
Cc1ccc2sc(NNC(=O)C3=COCCO3)nc2c1C	6.3µM	-	-	-	-	-
CCOC(=O)c1cc(-c2ccc(N)cc2)sc1N	14µM	-	?	-	-	-
SMILES	GAA glycogen	GLA inh pH 4.5	GAA inh	aGlu spleen mod	N370S GC	aGal spleen mod
COc1ccc(-c2cnc(N)nc2-c2ccc(OCc3ccccc3)cc2O)cc1	-	-	-	-	-	-
COc1ccc(C(=O)NCc2cccs2)cc1S(=O)(=O)N1CCOCC1	-	-	-	-	-	-
CCOC(=O)c1sc(-c2ccc(Br)cc2)cc1N	-	-	-	-	-[12.8 µM]	-
COc1ccc(C(c2c(NC(C)=O)sc3c2CCCC3)N2CCN(CCO)CC2)cc1OC (configuration not stated)	-	-	-	-	14µM	-
CN(C)c1c(N)c(=O)oc2ccccc12	?	-	-	-	-	-
O=C(Nc1ccc(N2CCCC2)cc1)C(c1ccccc1)c1ccccc1	-	-	-	-	-	-
O=C(CN1C(=O)C2CC=CCC2C1=O)Nc1ccc(S(=O)(=O)N2CCOCC2)cc1 (configuration not stated)	-	-	-	.	-	-
Cc1cc(C)c[n+](CC(=O)c2ccc(-c3ccccc3)cc2)c1	-	-	-	-	-	-
COc1ccccc1Nc1nc(N)nc(CN2CCCCC2)n1	-	-	-	-	-	-
Cc1ccc2occ(/C=N/NC(=O)c3ccc(O)cc3)c(=O)c2c1	-	.	.	.	-	.
Cc1ccccc1Nc1c(-c2ccccc2O)nc2sccn12	11µM	.	.	.	.	.
Cc1cc(C)n(CC(C)NCc2cn[nH]c2-c2ccc(C)c(C)c2)n1 (configuration not stated)	-	-	-	-	-	-
COc1cc(/C=N/N(C)C)cc(Br)c1O	4.5µM	-	.	-	-	-
c1ccc(CCNc2nc(-c3ccncc3)nc3ccccc23)cc1	-	-	.	-	14µM	-
CCOc1ccc(-n2nc3ccc(NC(=O)CC)cc3n2)cc1	-	.	.	.	?	.
CO[C@@H]1CC[C@@]2(C)[C@@H](CC[C@@]3(C)[C@H]2CC=C2[C@H]4CC(C)(C)[C@H](O)[C@@H](OC(C)=O)[C@]4(CO)[C@H](O)C[C@]23C)[C@@]1(C)CO (tested in a mixture with another compound)	.	-	.	-	-	-
COc1ccc(O[C@H]2C=C[C@@H](c3ccccc3)O[C@@H]2CON=C(C)C)cc1	.	.	.	-[17.4 µM]	-[12.8 µM]	-[17.5 µM]
Cc1nc2ccccc2nc1N/N=C/c1ccc(O)cc1	25µM	-	.	-	-	-
Cc1c(C)n(Cc2ccc(Cl)cc2)c2ccc(C(=O)NCCN3CCOCC3)cc12	.	.	.	.	10µM	.
CN1C(=O)/C(=C/C=C2\SCCN2C)N(C)C1=S	11µM	-[21.1 µM]	?	-	-	-
Nc1nonc1-n1nnc(C(=O)N/N=C/c2ccc(Br)cc2)c1CSC1=NCCS1	-	-	-	-	-	-
O=C(/C=C/c1ccc(O)c(O)c1)OC(Cc1ccc(O)c(O)c1)C(=O)O (configuration not stated)	2µM	-	.	-	-	-

Compound activity deposited in PubChem by National Center for Advancing Translational Sciences (NCATS).
